The whole screen tested about 5,500 compounds, of which about 2,000 (36%) were called active. About 18% were inconclusive and are not listed. No stated cut-off is given here; in the data, active means normalized growth mostly below about 0.91 (no sharp cut-off); inconclusive means no clear call, values can overlap the other calls; inactive means mostly above about 0.92. Some of the results follow.
Test: chemical genetic growth profiling, strain panel (AID 1159580);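 further: tested at 20 µM; growth read once vehicle control cultures reached saturation at 30 °C; 1 = growth at the plate median or of vehicle wells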
Settings: growth OD
[1] = S. cerevisiae deletion strains, locus YAL013W, strain DEP1, stronger effect = lower value
[2] = S. cerevisiae deletion strains, locus YBR229C, strain ROT2, stronger effect = lower value
[3] = S. cerevisiae deletion strains, locus YCL061C, strain MRC1, stronger effect = lower value
[4] = S. cerevisiae deletion strains, locus YDL101C, strain DUN1, stronger effect = lower value
[5] = S. cerevisiae deletion strains, locus YDR150W, strain NUM1, stronger effect = lower value
[6] = S. cerevisiae deletion strains, locus YEL061C, strain CIN8, stronger effect = lower value
[7] = S. cerevisiae deletion strains, locus YGR078C, strain PAC10, stronger effect = lower value
[8] = S. cerevisiae deletion strains, locus YHR030C, strain SLT2, stronger effect = lower value
[9] = S. cerevisiae deletion strains, locus YHR087W, strain rtc3, stronger effect = lower value
[10] = S. cerevisiae deletion strains, locus YJR043C, strain POL32, stronger effect = lower value
[11] = S. cerevisiae deletion strains, locus YJR075W, strain HOC1, stronger effect = lower value
[12] = S. cerevisiae deletion strains, locus YLR039C, strain RIC1, stronger effect = lower value
[13] = S. cerevisiae deletion strains, locus YLR058C, strain SHM2 (second series), stronger effect = lower value
[14] = S. cerevisiae deletion strains, locus YLR085C, strain ARP6, stronger effect = lower value
[15] = S. cerevisiae deletion strains, locus YLR262C, strain YPT6, stronger effect = lower value
[16] = S. cerevisiae deletion strains, locus YML094W, strain GIM5, stronger effect = lower value
[17] = S. cerevisiae deletion strains, locus YMR219W, strain ESC1, stronger effect = lower value
[18] = S. cerevisiae deletion strains, locus YMR263W, strain SAP30, stronger effect = lower value
[19] = S. cerevisiae deletion strains, locus YNL153C, strain GIM3, stronger effect = lower value
[20] = S. cerevisiae deletion strains, locus YNL298W, strain CLA4 (second series), stronger effect = lower value
[21] = S. cerevisiae deletion strains, locus YNL322C, strain KRE1, stronger effect = lower value
[22] = S. cerevisiae deletion strains, locus YNR030W, strain Alg12, stronger effect = lower value
[23] = S. cerevisiae deletion strains, locus YOL006C, strain TOP1, stronger effect = lower value
[24] = S. cerevisiae deletion strains, locus YPL055C, strain LGE1, stronger effect = lower value
[25] = S. cerevisiae deletion strains, locus YPL241C, strain CIN2, stronger effect = lower value
[26] = S. cerevisiae deletion strains, locus YPR135W, strain CTF4, stronger effect = lower value
[27] = S. cerevisiae strains, strain wild type, stronger effect = lower value
[28] = S. cerevisiae deletion strains, locus YDL134C, strain PPH21, stronger effect = lower value

Measured: normalized growth

CSc1cccc(NC(=S)N=CN(C)C)c1
active: [9] 1.12 [resistant] | [12] 0.73 | [14] 0.618 | [20] 0.798 | [23] 0.393
inactive: [1] 0.977 | [2] 1.01 | [3] 0.954 | [4] 0.944 | [5] 0.974 | [6] 0.997 | [7] 0.977 | [8] 0.882 | S. cerevisiae deletion strains, locus YJL187C, strain SWE1, stronger effect = lower value 0.988 | [10] 0.961 | [11] 1.05 | [13] 1.03 | [15] 0.932 | [16] 0.96 | [17] 1 | [18] 0.983 | S. cerevisiae deletion strains, locus YNL128W, strain TEP1, stronger effect = lower value 0.962 | [19] 0.963 | [21] 1 | [22] 0.958 | [24] 1.02 | [25] 0.898 | [26] 0.787 | [27] 0.933

COc1ccc(CCNc2ccc(C(F)(F)F)cc2N)cc1OC
inactive: [1] 1 | [2] 0.998 | [3] 1 | [4] 0.974 | [28] 1.02 | [5] 0.911 | [6] 1.02 | [7] 0.985 | [8] 0.903 | [9] 1.04 | [10] 0.996 | [11] 1.02 | [12] 0.988 | [13] 1.01 | [14] 0.961 | [15] 0.946 | [16] 0.972 | [17] 0.994 | [18] 0.918 | [19] 0.988 | [20] 0.966 | [21] 1.01 | [22] 0.974 | [23] 1.01 | [24] 0.893 | [25] 0.93 | [26] 0.842 | [27] 1.01

COc1ccccc1Oc1ccc(C(F)(F)F)cc1NC(=O)NC(=O)c1ccccc1F
inactive: [1] 0.997 | [2] 1 | [3] 0.972 | [4] 0.968 | [28] 0.984 | [5] 1.02 | [6] 0.979 | [7] 0.979 | [8] 1 | [9] 1.06 | [10] 0.984 | [11] 1.02 | [12] 0.964 | [13] 1 | [14] 1.02 | [15] 1.02 | [16] 1.02 | [17] 0.994 | [18] 1.01 | [19] 1 | [20] 0.958 | [21] 0.995 | [22] 1.03 | [23] 0.966 | [24] 1.04 | [25] 0.992 | [26] 0.957 | [27] 0.974

Cc1cc(Oc2ccc(C(F)(F)F)cc2NS(C)(=O)=O)cc(C)c1Cl
active: [8] 0.802 | S. cerevisiae deletion strains, locus YLR113W, strain HOG1, stronger effect = lower value 0.75 | S. cerevisiae deletion strains, locus YPL256C, strain CLN2, stronger effect = lower value 0.827
inactive: S. cerevisiae deletion strains, locus YAR019C, strain CDC15, stronger effect = lower value 0.992 | S. cerevisiae deletion strains, locus YBL105C, strain PKC1, stronger effect = lower value 0.988 | S. cerevisiae deletion strains, locus YBR135W, strain CKS1, stronger effect = lower value 0.995 | S. cerevisiae deletion strains, locus YBR136W, strain MEC1, stronger effect = lower value 0.991 | S. cerevisiae deletion strains, locus YBR160W, strain CDC28, stronger effect = lower value 0.988 | S. cerevisiae deletion strains, locus YDL017W, strain CDC7, stronger effect = lower value 0.982 | S. cerevisiae deletion strains, locus YDL028C, strain MPS1, stronger effect = lower value 0.998 | [4] 0.979 | S. cerevisiae deletion strains, locus YDL108W, strain KIN28, stronger effect = lower value 0.995 | S. cerevisiae deletion strains, locus YDL132W, strain cdc53, stronger effect = lower value 0.989 | S. cerevisiae deletion strains, locus YDL214C, strain PRR2, stronger effect = lower value 0.961 | S. cerevisiae deletion strains, locus YDR052C, strain DBF4, stronger effect = lower value 0.996 | S. cerevisiae deletion strains, locus YDR054C, strain cdc34, stronger effect = lower value 0.995 | S. cerevisiae deletion strains, locus YDR226W, strain ADK1, stronger effect = lower value 0.979 | S. cerevisiae deletion strains, locus YDR477W, strain SNF1, stronger effect = lower value 0.978 | S. cerevisiae deletion strains, locus YER123W, strain YCK3, stronger effect = lower value 0.95 | S. cerevisiae deletion strains, locus YER133W, strain GLC7, stronger effect = lower value 0.974 | S. cerevisiae deletion strains, locus YFL009W, strain cdc4, stronger effect = lower value 0.995 | S. cerevisiae deletion strains, locus YFL029C, strain CAK1, stronger effect = lower value 0.981 | S. cerevisiae deletion strains, locus YFR003C, strain YPI1, stronger effect = lower value 0.986 | S. cerevisiae deletion strains, locus YFR019W, strain FAB1, stronger effect = lower value 0.984 | S. cerevisiae deletion strains, locus YFR028C, strain CDC14, stronger effect = lower value 0.995 | S. cerevisiae deletion strains, locus YGR040W, strain KSS1, stronger effect = lower value 0.985 | S. cerevisiae deletion strains, locus YGR052W, strain FMP48, stronger effect = lower value 0.986 | S. cerevisiae deletion strains, locus YGR092W, strain DBF2, stronger effect = lower value 0.889 | S. cerevisiae deletion strains, locus YHR079C, strain IRE1, stronger effect = lower value 0.873 | S. cerevisiae deletion strains, locus YHR082C, strain KSP1, stronger effect = lower value 1.03 | S. cerevisiae deletion strains, locus YHR205W, strain SCH9, stronger effect = lower value 0.902 | S. cerevisiae deletion strains, locus YIL147C, strain SLN1, stronger effect = lower value 0.993 | S. cerevisiae deletion strains, locus YJL095W, strain BCK1, stronger effect = lower value 0.891 | S. cerevisiae deletion strains, locus YJL128C, strain PBS2, stronger effect = lower value 0.947 | S. cerevisiae deletion strains, locus YJL157C, strain FAR1, stronger effect = lower value 0.963 | S. cerevisiae deletion strains, locus YJR016C, strain ILV3, stronger effect = lower value 0.986 | S. cerevisiae deletion strains, locus YJR066W, strain TOR1 (second series), stronger effect = lower value 0.928 | S. cerevisiae deletion strains, locus YJR066W, strain TOR1, stronger effect = lower value 1.01 | S. cerevisiae deletion strains, locus YKL048C, strain ELM1, stronger effect = lower value 0.985 | S. cerevisiae deletion strains, locus YKL067W, strain YNK1, stronger effect = lower value 0.957 | S. cerevisiae deletion strains, locus YKL101W, strain HSL1, stronger effect = lower value 0.961 | S. cerevisiae deletion strains, locus YKL193C, strain SDS22, stronger effect = lower value 0.989 | S. cerevisiae deletion strains, locus YKL203C, strain TOR2, stronger effect = lower value 1.02 | S. cerevisiae deletion strains, locus YLR133W, strain CKI1, stronger effect = lower value 0.96 | S. cerevisiae deletion strains, locus YLR403W, strain SFP1, stronger effect = lower value 0.939 | S. cerevisiae deletion strains, locus YML070W, strain DAK1, stronger effect = lower value 0.931 | S. cerevisiae deletion strains, locus YMR001C, strain CDC5, stronger effect = lower value 0.989 | S. cerevisiae deletion strains, locus YMR205C, strain PFK2 (second series), stronger effect = lower value 0.972 | S. cerevisiae deletion strains, locus YMR277W, strain FCP1, stronger effect = lower value 0.991 | S. cerevisiae deletion strains, locus YNL006W, strain LST8, stronger effect = lower value 0.983 | S. cerevisiae deletion strains, locus YNL020C, strain ARK1, stronger effect = lower value 0.914 | S. cerevisiae deletion strains, locus YNL161W, strain CBK1, stronger effect = lower value 0.985 | S. cerevisiae deletion strains, locus YNL183C, strain NPR1, stronger effect = lower value 0.981 | S. cerevisiae deletion strains, locus YNL207W, strain RIO2, stronger effect = lower value 0.987 | S. cerevisiae deletion strains, locus YNL222W, strain SSU72, stronger effect = lower value 0.996 | S. cerevisiae deletion strains, locus YNL307C, strain MCK1 (second series), stronger effect = lower value 0.939 | S. cerevisiae deletion strains, locus YOL078W, strain AVO1, stronger effect = lower value 0.995 | S. cerevisiae deletion strains, locus YOL136C, strain PFK27, stronger effect = lower value 0.939 | S. cerevisiae deletion strains, locus YOR061W, strain CKA2, stronger effect = lower value 0.923 | S. cerevisiae deletion strains, locus YOR119C, strain RIO1, stronger effect = lower value 1.04 | S. cerevisiae deletion strains, locus YOR231W, strain MKK1, stronger effect = lower value 0.902 | S. cerevisiae deletion strains, locus YOR329C, strain SCD5, stronger effect = lower value 0.984 | S. cerevisiae deletion strains, locus YPL031C, strain PHO85, stronger effect = lower value 0.971 | S. cerevisiae deletion strains, locus YPL153C, strain RAD53, stronger effect = lower value 0.981 | S. cerevisiae deletion strains, locus YPL204W, strain HRR25, stronger effect = lower value 0.947 | S. cerevisiae deletion strains, locus YPL209C, strain IPL1, stronger effect = lower value 0.987 | S. cerevisiae deletion strains, locus YPR025C, strain CCL1, stronger effect = lower value 0.993 | S. cerevisiae deletion strains, locus YPR106W, strain ISR1, stronger effect = lower value 0.985 | S. cerevisiae deletion strains, locus YPR111W, strain DBF20, stronger effect = lower value 0.973 | S. cerevisiae deletion strains, strain NNK1, stronger effect = lower value 0.984 | S. cerevisiae deletion strains, strain TSCII, stronger effect = lower value 0.993

Source: PubChem BioAssay AID1159580 (chemical genetic matrix, 2015)
